# Sfp PPTase inh: inhibitors of Bacillus subtilis Sfp phosphopantetheinyl transferase; Q9F4F7; Biochemical Sfp PPTase activity, qHTS; Potency, µM, inactives show largest response in the series, negative = inhibition, usual class: inhibitors; 310,000 compounds, 3.5% hits;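 note: the enzyme is Sfp with the accession as filed and its product quenches rhodamine fluorescence; 0% = enzyme reaction without inhibitor and -100% = no enzyme wells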
#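 Sfp 15 nM + cpd, 15 min RT; start w/ rhodamine-CoA 5 uM, BHQ-2-YbbR 12.5 uM (final); 50 mM Hepes pH 7.6, 10 mM MgCl2, 0.01% NP-40, 0.01% BSA; read 525/598 nm at 0 and 30 min.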
# VDR inhibitor: inhibitors of human vitamin D receptor. 400,000 compounds, 0.93% hits. P11473. VDR-SRC2-3 peptide fluorescence polarization, 2 h. Potency, µM, for the others: max response, negative = inhibition, usual class: inhibitors. AID 504847; note: % is set by controls: 0 for no effect and ±100 for the full control effect
#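 The screen uses fluorescence polarization to detect compounds that interfere with recruitment of the SRC2-3 coactivator peptide to VDR; plates are read after 2 h at room temperature.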
# rTrxR1 inhibitor: inhibitors of rat thioredoxin reductase 1. O89049. recombinant rTrxR1, NADPH fluorescence consumption, selenite substrate. Potency, µM (doses to about 114 µM), inactives show top-dose activity change, negative = inhibition, actives largely listed as inhibitors. 390,000 compounds, 1% hits; note: % is set by controls: 0 for no effect and ±100 for the full control effect; nearly all actives have a fitted effect of over 65% in size
#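 Rat TrxR1 (90 nM in the dispensed reagent) was pre-reduced with 400 uM NADPH for 5 min at room temperature, then incubated with compound for 15 min. After 400 uM selenite was added, NADPH fluorescence (Ex 340/Em 450 nm) was followed for 8 min.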
# PLK1 PBD block: inhibitors of human PLK1 polo-box domain binding; Plk1 PBD binding of FITC phosphopeptide, fluorescence polarization; 360,000 compounds, 2.8% hits; P53350; AID 720504; Potency, µM, for inactives: max response, negative = inhibition, hits mostly inhibitors; note: series mostly up to about 57 µM; % is set by controls: 0 for no effect and ±100 for the full control effect; nearly all actives have a fitted effect of over 65% in size
# TrxR1 substrate: rat thioredoxin reductase 1 substrate activity; O89049; purified TrxR1 substrate turnover, NADPH consumption readout; Potency, µM (titrated, usually from 114 µM), for the others: top-dose activity change, negative = substrate turnover; 390,000 compounds, 0.01% hits; note: % is set by controls: 0 for no effect and ±100 for the full control effect; nearly all actives have a fitted effect of over 50% in size
#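 Rat TrxR1, dispensed at 90 nM, was prereduced with 400 uM NADPH (final) for 5 min at ~22 deg C, then incubated with compound 15 min before 400 uM selenite. A first-read NADPH fluorescence drop versus no-compound background flagged substrates.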
# IDH1 R132H inh: inhibitors of human mutant IDH1 R132H; O75874; IDH1-R132H enzyme, NADPH consumption, diaphorase/resazurin fluorescence; Potency, µM (top dose mostly 76.6 µM), without a hit: at the highest dose activity change, negative = inhibition, actives largely listed as inhibitors; 390,000 compounds, 0.093% hits; note: % is set by controls: 0 for no effect and ±100 for the full control effect; nearly all actives have a fitted effect of over 65% in size
# Target sequence (O75874 whole entry R132H, stated change not applied): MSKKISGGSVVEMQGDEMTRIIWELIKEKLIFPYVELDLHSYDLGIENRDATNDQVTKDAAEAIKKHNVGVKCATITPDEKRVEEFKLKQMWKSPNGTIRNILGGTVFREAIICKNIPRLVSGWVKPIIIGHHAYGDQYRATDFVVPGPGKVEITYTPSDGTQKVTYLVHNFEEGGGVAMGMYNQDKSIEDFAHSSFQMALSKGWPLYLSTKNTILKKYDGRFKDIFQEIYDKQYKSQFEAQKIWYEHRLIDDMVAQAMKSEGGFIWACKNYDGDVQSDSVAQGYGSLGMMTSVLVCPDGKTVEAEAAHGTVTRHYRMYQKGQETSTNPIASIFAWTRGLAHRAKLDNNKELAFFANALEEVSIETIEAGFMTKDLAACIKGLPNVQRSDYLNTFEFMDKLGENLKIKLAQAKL
#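 IDH1-R132H (0.5 ug/mL dispensed) in pH 7.5 Tris buffer was preincubated 30 min with compound, then given a substrate mix of 0.016 mM NADPH and 2 mM alpha-KG for 80 min at room temperature; remaining NADPH was read by diaphorase/resazurin fluorescence.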
# VDR inh confirm: confirmation of human vitamin D receptor inhibitors. AID 602199. 840 compounds, 89% hits. Potency, µM, usual class: inhibitors. shares compounds with VDR inhibitor. VDR-coactivator inhibition assay, qHTS confirmation
# VDR FP fluor: confirmation of human VDR-coactivator binding inhibitors, fluorescein label; shares compounds with VDR inhibitor; VDR-coactivator binding, fluorescein fluorescence polarization; Potency, µM (doses to about 57.1 µM), without a hit: at the highest dose activity change, negative = inhibition, most hits filed as inhibitors; AID 602200; 840 compounds, 48% hits
# VDR bla: inhibits human VDR in beta-lactamase reporter cells. shares compounds with VDR inhibitor. VDR beta-lactamase reporter cells, FRET ratio; cells co-treated with VDR agonist LG190178. Potency, µM (doses to about 46.1 µM), for inactives: at the top dose activity change, negative = inhibition, usual class: inhibitors. 840 compounds, 23% hits; note: % is set by controls: 0 for no effect and ±100 for the full control effect
# VDR cytotox: counter-screen for vitamin D receptor inhibitors: cytotoxicity; cytotoxicity counter-screen, cell viability, qHTS; Potency, µM (titrated, usually from 48.3 µM), for inactives: at the highest dose activity change, negative = cytotoxicity, actives largely listed as cytotoxic; 840 compounds, 18% hits; shares compounds with VDR inhibitor; AID 602204;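 note: plate controls were DMSO for no effect and high-concentration cycloheximide for full effect; nearly all actives have a fitted effect of over 75% in size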
# * = called active by the depositor; ? = inconclusive; nt = no result given; [ ] = another dose, or the depositor's remark. Sampled rows, rich in hits. Any-hit rate of the full collection: about 5.2%. Calls come from the whole dose curve; as a rule, active = well fitted curve in the direction sought with a large enough effect; inconclusive = small, poorly fitted or top-dose-only effect, or another doubt; inactive = no such curve, though single readings can be large; an effect the other way counts as inactive or inconclusive. Potency is the fitted concentration of half-maximal effect.
SMILES,Sfp PPTase inh,VDR inhibitor,rTrxR1 inhibitor,PLK1 PBD block,TrxR1 substrate,IDH1 R132H inh,VDR inh confirm,VDR FP fluor,VDR bla,VDR cytotox
O=C(/C=C/c1ccccc1)n1cnnc1SC/C=C/c1ccccc1,?,40µM*,-53%,?,-19%[57.1 µM],5%,17*,?,12%,-5%
Cc1ccc(/C=c2\sc3nc(-c4cccnc4)nn3c2=O)cc1,10%,?,?,-13%,-8%,-1%,2.2*,1.1µM*,3%,18%
COc1ccc(/C=C2\COc3ccccc3C2=O)cc1OC,-20%,?,?,27µM*,2%[57.1 µM],5%,22*,16µM*,?,?
CC1(C)Cc2ccccc2C2=NNC(=O)C2=N1,23%,11µM*,313%,-21%,124%,25%,?,?,-14%,?
CCN(CC)CCOC(=O)C(c1ccccc1)c1ccccc1,11%,-15%,10%,-5%,-3%,0%,nt,nt,nt,nt
Cc1cccc(N2CCN(C(=O)CSc3nc4ccccc4nc3N3CC(C)OC(C)C3)CC2)c1C (stereo not drawn),-2%,-14%,3%[57.1 µM],-10%,2%[0.0914 µM],3%,nt,nt,nt,nt
C/C=C/Cn1c(SCCCc2ccccc2)nc2c1c(=O)[nH]c(=O)n2C,-25%,11%,10%,-18%,-3%[57.1 µM],1%,nt,nt,nt,nt
O=C(C[n+]1cccc(C(=O)N/N=C/c2ccc(Br)cc2)c1)c1ccccc1,nt,-1%,2%,-3%,-1%,-2%,nt,nt,nt,nt
O=C(CCN1CCc2ccccc2CC1)c1ccc2c(c1)OCCO2,40µM*,?,0.32µM*,13µM*,3%,4%,13*,11µM*,?,?
O=C(CSc1ncc(-c2ccccc2)[nH]1)Nc1cccc(C(F)(F)F)c1,nt,5%,-1%,nt,-9%,-15%,nt,nt,nt,nt
CCCCC1CC(=O)NC1(C(=O)OCC)C(=O)OCC (stereo not drawn),nt,-3%,7%[57.1 µM],-6%,4%[57.1 µM],-2%,nt,nt,nt,nt
O=C1Nc2ccccc2/C1=C\C(=O)c1ccccc1,?,?,?,19µM*,-7%,-19%,8.9*,3.5µM*,?,?
NC(=S)N/N=C/c1ccc(-c2ccccc2)o1,4%,-19%,-17%,-9%,-6%,-7%,nt,nt,nt,nt
COc1ccc(S(=O)(=O)Nc2cc(Sc3ncn[nH]3)c(O)c3ccccc23)cc1,3.5µM*,20µM*,?,nt,50µM*,nt,21*,?,?,18µM*
CC(OC(=O)c1ccccc1C(=O)N(C)c1ccccc1)C(=O)Nc1ccc(C(N)=O)cc1 (stereo not drawn),nt,-4%,4%,-8%,-2%,4%,nt,nt,nt,nt
Cc1ccc(NC(=O)c2nc(S(=O)(=O)Cc3ccccc3F)ncc2Cl)cc1,nt,nt,2.8µM*,nt,9%,nt,1.6*,1.4µM*,16µM*,?
CN(C)c1ccc(-c2ccc3ncnc(NCc4ccccc4)c3c2)cc1,-20%,-5%,nt,nt,nt,nt,nt,nt,nt,nt
Cc1ccc(C2(C)NC(=O)N(CC(=O)Nc3nc(-c4ccccn4)cs3)C2=O)cc1 (stereo not drawn),nt,?,2%,4.2µM*,-7%,0%,11*,?,?,-16%
COc1ccc(-c2cc(N)n(S(=O)(=O)c3c(F)c(F)c(F)c(F)c3F)n2)cc1OC,0%,?,2.8µM*,1.2µM*,0%,-4%,5*,7.1µM*,5.8µM*,21µM*
O=C(O)c1ccccc1C(=O)Nc1nccs1,-7%,-3%,?,-4%,-13%,-1%,nt,nt,nt,nt
CCOc1cc(/C=C\[N+](=O)[O-])ccc1OCC(=O)N1CCOCC1,40µM*,28µM*,8.9µM*,21µM*,8%[57.1 µM],-2%,27*,?,?,?
CN(C)c1ccc(-c2ccc(C3C4C=CCCC4(C)C(=O)N3Cc3ccccc3)c(F)c2)cc1 (stereo not drawn),?,-12%,4%,nt,79%,nt,nt,nt,nt,nt
COc1ccc(CNC(=O)Cc2coc3ccc(C)cc23)cc1,nt,-2%,1%,nt,-1%,20%,nt,nt,nt,nt
COc1cccc(/C=C/C(=O)c2ccc3c(c2)OCCO3)c1OC,-16%,?,23%,-13%,0%,-2%,nt,nt,nt,nt
NC(=O)COc1ccc(/C=C2\C(=O)ON=C2c2ccccc2)cc1,nt,?,28µM*,2.1µM*,-8%,5%,8.9*,13µM*,?,?
SMILES,Sfp PPTase inh,VDR inhibitor,rTrxR1 inhibitor,PLK1 PBD block,TrxR1 substrate,IDH1 R132H inh,VDR inh confirm,VDR FP fluor,VDR bla,VDR cytotox
O=C(O)c1ccc(/C=C2\COc3ccccc3C2=O)cc1,?,20µM*,?,-19%,2%,0%,21*,22µM*,?,?
NS(=O)(=O)c1ccc(NC(=O)c2nc(S(=O)(=O)Cc3ccccc3F)ncc2Cl)cc1,nt,nt,3.5µM*,nt,4%,nt,5*,3.5µM*,?,11%
CCOC(=O)CS(=O)(=O)c1nc(-c2ccccc2)cc(C(F)(F)F)n1,50µM*,20µM*,?,11µM*,8%[57.1 µM],-1%,7.5*,?,?,?
O=[N+]([O-])c1c(NCCCO)cc(Sc2ccc(Cl)cc2)c2nonc12,-20%,?,2.8µM*,2.4µM*,-5%,-1%,6.3*,7.1µM*,23µM*,?
CCCC(c1nnnn1C(C)(C)C)N1CCN(c2ccccc2)CC1 (stereo not drawn),7%,4%,27%[11.4 µM],-7%,12%[11.4 µM],7%,nt,nt,nt,nt
O=C1C(Cl)=C(NCC2CCCO2)C(=O)N1c1ccccc1 (stereo not drawn),-9%,-17%,?,-7%,-10%,2%,nt,nt,nt,nt
COc1ccc(S(=O)(=O)CC(=O)c2cc3cc(Br)ccc3oc2=O)cc1,-23%,?,-24%,1.7µM*,0%,2%,10*,4µM*,-26%,28%
O=S(=O)(/N=C(/Sc1ccc(Cl)cc1)c1ccccc1)c1ccccc1,nt,35µM*,?,nt,9%[0.0914 µM],nt,3.5*,11µM*,0%,11%

# Compound activity: PubChem BioAssay, National Center for Advancing Translational Sciences (NCATS)
